Among the data in ChEMBL document CHEMBL2218924, “A broad activity screen in support of a chemogenomic map for kinase signalling research and drug discovery” (Biochem J, 2013) are residual activity values, retold here.

Broadly, the residual activity is the signal under treatment as a percentage of the control signal.

Assay [1] addresses T1, Serine/threonine-protein kinase 17A (Homo sapiens) (UniProt Q9UEE5).
T1 sequence (whole entry): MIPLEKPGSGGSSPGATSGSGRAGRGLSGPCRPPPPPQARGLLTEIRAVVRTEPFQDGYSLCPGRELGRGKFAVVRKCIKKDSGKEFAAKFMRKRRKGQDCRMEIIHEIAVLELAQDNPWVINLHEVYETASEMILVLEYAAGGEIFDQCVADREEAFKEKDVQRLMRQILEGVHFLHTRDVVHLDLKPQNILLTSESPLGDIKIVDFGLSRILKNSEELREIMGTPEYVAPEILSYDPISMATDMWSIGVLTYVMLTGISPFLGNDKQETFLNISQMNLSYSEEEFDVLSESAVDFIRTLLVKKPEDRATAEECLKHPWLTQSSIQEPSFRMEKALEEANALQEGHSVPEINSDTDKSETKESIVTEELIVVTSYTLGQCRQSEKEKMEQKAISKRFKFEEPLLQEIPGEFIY
Conditions: at 10 µM.

Assay [2] deals with T2, Dual specificity tyrosine-phosphorylation-regulated kinase 2 (Homo sapiens) (UniProt Q92630).
T2 sequence (whole entry): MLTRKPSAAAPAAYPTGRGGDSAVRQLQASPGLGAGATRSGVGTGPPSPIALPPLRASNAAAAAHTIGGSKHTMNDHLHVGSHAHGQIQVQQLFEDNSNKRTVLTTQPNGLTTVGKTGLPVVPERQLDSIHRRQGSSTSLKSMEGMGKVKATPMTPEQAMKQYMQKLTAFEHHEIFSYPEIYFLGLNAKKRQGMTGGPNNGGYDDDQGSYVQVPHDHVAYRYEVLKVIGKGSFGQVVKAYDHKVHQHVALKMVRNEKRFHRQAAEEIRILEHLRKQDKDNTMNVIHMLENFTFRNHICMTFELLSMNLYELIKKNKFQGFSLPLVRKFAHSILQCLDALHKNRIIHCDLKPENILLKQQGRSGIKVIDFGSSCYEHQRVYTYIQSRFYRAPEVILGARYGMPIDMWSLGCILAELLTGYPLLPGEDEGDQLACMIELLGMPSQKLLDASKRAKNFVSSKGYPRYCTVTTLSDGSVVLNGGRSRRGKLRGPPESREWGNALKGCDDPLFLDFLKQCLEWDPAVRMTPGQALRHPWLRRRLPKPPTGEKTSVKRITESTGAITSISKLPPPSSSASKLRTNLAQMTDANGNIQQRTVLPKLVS
Conditions: at 1 µM.

Assay [3] concerns the target T2, Dual specificity tyrosine-phosphorylation-regulated kinase 2 (Homo sapiens). Conditions: at 10 µM.
In assay [4] the target is T3, Ephrin type-A receptor 1 (Homo sapiens) (UniProt P21709).
T3 sequence (whole entry): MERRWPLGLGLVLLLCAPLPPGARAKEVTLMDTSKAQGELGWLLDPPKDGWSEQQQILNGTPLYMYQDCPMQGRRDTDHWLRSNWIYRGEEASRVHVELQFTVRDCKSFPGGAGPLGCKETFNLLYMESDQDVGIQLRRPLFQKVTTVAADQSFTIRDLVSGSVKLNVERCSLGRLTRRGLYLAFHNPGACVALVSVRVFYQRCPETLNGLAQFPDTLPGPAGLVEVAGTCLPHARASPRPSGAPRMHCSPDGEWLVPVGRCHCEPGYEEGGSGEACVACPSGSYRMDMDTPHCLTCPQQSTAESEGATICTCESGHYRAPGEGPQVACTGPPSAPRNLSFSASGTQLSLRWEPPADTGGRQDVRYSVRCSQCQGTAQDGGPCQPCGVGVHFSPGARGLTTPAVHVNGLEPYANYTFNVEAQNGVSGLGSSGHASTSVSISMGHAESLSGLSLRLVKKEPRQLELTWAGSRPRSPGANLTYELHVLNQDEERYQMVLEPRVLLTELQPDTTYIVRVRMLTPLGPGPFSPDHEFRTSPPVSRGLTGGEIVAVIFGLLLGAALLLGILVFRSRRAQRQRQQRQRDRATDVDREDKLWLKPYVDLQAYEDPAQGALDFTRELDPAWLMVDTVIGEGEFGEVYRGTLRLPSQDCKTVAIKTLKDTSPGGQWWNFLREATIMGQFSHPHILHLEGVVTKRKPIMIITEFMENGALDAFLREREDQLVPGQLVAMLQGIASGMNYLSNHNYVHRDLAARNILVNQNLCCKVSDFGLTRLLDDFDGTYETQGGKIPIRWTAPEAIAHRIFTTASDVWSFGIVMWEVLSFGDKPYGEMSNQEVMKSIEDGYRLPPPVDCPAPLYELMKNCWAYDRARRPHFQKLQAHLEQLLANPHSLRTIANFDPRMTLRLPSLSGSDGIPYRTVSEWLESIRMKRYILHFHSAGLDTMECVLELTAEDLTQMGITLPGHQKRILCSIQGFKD
As to conditions: at 1 µM.

In assay [5] the target is T3, Ephrin type-A receptor 1 (Homo sapiens). Conditions: at 10 µM.
The target of assay [6] is Ephrin type-A receptor 2 (Homo sapiens) (UniProt P29317). As to conditions: at 1 µM.
Sequence of Ephrin type-A receptor 2 (Homo sapiens) (P29317 whole entry): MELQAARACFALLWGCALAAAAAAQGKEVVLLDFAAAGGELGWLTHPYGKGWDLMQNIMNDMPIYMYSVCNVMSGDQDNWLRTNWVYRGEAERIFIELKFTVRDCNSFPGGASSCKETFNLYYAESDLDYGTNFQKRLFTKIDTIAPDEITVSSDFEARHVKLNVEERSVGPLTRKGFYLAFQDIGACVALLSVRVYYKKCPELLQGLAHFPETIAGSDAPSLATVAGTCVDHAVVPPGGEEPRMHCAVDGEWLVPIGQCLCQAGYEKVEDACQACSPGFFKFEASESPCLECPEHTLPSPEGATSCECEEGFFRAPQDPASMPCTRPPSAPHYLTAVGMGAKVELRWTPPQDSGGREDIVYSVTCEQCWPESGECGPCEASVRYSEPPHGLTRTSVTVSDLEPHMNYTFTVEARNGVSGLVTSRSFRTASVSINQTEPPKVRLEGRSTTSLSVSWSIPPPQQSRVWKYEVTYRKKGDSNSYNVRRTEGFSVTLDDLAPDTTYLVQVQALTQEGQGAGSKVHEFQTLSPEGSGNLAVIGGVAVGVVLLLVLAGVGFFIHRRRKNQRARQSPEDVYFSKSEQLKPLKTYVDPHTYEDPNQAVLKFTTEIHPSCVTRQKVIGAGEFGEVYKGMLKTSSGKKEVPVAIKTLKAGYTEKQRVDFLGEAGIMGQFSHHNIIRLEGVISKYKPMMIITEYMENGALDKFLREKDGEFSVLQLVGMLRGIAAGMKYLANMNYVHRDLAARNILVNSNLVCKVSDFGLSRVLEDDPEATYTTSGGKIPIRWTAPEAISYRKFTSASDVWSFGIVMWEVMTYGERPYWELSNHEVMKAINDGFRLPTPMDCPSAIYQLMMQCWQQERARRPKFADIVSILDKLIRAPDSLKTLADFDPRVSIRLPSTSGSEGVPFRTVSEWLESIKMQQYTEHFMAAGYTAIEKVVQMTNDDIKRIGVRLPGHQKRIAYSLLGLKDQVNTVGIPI
The target is the same in assay [7]. As to conditions: at 10 µM.
Assay [8] deals with T4, Ephrin type-A receptor 3 (Homo sapiens) (UniProt P29320).
T4 sequence (whole entry): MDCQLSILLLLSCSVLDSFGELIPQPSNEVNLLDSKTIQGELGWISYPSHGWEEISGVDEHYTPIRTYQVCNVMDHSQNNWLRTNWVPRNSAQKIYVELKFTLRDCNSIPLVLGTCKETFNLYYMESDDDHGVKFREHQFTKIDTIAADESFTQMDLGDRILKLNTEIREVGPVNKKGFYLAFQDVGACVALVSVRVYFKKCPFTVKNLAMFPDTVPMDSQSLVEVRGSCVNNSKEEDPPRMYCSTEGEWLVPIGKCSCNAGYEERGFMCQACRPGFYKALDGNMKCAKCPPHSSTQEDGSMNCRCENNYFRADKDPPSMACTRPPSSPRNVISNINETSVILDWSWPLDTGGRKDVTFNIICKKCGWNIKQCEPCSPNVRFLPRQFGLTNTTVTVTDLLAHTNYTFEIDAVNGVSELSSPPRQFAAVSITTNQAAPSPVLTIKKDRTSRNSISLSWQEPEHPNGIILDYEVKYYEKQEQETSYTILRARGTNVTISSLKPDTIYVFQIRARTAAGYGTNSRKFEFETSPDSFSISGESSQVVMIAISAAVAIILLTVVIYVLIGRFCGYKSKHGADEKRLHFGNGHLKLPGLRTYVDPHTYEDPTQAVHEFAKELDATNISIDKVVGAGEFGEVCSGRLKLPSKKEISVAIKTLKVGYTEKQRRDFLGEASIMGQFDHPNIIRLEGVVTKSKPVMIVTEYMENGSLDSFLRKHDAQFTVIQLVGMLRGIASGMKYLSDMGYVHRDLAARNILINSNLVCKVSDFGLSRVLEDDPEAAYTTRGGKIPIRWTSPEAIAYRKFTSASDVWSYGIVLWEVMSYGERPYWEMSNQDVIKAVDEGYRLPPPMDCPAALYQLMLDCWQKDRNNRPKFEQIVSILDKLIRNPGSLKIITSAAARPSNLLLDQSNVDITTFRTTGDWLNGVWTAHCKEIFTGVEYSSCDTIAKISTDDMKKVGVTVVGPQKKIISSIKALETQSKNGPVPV
Conditions: at 1 µM.

Assay [9] has as its target T4, Ephrin type-A receptor 3 (Homo sapiens). As to conditions: at 10 µM.
Assay [10] addresses Ephrin type-A receptor 4 (Homo sapiens) (UniProt P54764). As to conditions: at 1 µM.
Assay [11] shares this target. Conditions: at 10 µM.
The target in assay [12] is Ephrin type-A receptor 5 (Homo sapiens) (UniProt P54756). Conditions: at 1 µM.
Sequence of Ephrin type-A receptor 5 (Homo sapiens) (P54756 whole entry): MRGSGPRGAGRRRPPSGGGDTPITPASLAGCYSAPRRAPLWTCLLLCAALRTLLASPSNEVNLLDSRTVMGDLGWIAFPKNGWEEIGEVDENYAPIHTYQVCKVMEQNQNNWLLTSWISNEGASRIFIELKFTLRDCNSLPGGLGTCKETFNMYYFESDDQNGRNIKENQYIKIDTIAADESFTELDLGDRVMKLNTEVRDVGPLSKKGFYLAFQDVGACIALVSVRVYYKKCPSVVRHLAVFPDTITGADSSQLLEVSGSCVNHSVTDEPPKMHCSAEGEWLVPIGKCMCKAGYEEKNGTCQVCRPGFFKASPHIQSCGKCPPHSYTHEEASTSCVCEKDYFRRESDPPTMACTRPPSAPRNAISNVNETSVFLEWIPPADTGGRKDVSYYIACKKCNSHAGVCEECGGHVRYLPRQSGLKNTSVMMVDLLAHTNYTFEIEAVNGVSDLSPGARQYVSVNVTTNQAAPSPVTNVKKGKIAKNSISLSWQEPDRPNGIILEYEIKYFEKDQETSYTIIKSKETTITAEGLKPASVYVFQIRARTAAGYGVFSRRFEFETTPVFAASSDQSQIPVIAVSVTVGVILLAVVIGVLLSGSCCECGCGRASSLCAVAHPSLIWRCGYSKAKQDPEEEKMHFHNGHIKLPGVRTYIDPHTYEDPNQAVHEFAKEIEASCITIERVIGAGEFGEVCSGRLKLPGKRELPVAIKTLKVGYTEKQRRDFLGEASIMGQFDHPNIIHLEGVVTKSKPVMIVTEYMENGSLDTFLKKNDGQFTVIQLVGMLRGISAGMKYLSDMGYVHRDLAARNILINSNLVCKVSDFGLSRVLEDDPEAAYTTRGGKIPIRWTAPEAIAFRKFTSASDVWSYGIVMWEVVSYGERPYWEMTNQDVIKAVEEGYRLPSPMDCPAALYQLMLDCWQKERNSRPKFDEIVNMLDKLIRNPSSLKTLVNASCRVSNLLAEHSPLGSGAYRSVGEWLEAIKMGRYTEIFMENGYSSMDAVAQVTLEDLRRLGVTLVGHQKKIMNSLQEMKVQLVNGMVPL
The target is the same in assay [13]. Conditions: at 10 µM.
In assay [14] the target is Ephrin type-A receptor 7 (Homo sapiens) (UniProt Q15375). As to conditions: at 1 µM.
Assay [15] shares this target. As to conditions: at 10 µM.
The target in assay [16] is T5, Ephrin type-A receptor 8 (Homo sapiens) (UniProt P29322).
T5 sequence (whole entry): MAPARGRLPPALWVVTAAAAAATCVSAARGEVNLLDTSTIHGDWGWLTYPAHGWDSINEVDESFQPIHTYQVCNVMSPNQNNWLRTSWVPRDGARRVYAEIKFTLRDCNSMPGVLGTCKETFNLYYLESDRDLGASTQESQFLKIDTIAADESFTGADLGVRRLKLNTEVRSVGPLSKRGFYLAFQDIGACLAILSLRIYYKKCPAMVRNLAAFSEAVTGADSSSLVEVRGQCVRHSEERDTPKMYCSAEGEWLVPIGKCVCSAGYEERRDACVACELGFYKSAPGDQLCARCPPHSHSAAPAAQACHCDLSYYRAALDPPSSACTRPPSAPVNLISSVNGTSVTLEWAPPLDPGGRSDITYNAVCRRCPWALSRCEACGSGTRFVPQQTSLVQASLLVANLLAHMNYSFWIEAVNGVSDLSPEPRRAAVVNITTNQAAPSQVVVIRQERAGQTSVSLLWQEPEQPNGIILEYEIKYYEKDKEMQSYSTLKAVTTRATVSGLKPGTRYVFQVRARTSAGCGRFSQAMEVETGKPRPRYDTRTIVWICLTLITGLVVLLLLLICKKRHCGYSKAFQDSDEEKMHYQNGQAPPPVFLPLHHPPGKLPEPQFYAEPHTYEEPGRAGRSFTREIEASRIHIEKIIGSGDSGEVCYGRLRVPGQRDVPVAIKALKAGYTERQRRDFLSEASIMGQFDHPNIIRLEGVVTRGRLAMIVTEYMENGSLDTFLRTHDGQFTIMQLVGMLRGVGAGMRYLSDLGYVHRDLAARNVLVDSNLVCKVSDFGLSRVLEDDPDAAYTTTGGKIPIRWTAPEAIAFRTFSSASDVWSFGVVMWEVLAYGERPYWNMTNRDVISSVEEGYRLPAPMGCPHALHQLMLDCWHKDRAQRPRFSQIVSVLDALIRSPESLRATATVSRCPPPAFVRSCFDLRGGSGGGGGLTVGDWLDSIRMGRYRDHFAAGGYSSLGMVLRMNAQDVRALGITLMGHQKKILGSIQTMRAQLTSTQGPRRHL
Conditions: at 1 µM.

For assay [17], the target named is T5, Ephrin type-A receptor 8 (Homo sapiens). Conditions: at 10 µM.
In assay [18] the target is T6, Ephrin type-B receptor 1 (Homo sapiens) (UniProt P54762).
T6 sequence (whole entry): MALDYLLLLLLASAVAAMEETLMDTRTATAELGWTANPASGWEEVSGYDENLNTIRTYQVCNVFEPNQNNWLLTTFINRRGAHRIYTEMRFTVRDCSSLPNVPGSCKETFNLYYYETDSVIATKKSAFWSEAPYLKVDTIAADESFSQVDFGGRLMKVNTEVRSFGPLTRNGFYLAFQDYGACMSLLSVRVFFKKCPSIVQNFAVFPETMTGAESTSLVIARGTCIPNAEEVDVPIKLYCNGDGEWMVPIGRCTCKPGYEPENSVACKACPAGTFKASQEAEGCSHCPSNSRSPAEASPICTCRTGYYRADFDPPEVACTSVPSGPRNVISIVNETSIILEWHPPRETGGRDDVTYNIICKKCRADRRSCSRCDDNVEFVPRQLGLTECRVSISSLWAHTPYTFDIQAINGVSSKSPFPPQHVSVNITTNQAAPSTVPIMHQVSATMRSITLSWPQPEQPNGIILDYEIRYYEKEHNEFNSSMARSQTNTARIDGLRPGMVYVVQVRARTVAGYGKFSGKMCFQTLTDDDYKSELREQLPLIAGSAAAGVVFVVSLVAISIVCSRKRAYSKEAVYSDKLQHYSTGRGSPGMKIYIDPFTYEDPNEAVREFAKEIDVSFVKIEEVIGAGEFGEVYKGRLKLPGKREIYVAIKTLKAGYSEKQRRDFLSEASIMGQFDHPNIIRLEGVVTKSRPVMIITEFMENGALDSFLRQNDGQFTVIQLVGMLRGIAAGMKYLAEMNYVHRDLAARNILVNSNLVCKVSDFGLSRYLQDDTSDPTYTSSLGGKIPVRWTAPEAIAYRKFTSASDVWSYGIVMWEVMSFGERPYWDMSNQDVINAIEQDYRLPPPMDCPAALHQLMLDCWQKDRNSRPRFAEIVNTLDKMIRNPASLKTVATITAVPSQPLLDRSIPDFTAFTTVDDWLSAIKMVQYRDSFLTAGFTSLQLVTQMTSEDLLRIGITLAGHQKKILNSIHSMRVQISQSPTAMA
Conditions: at 1 µM.

In assay [19] the target is Epidermal growth factor receptor (Homo sapiens) (UniProt P00533). Conditions: at 1 µM.
Sequence of Epidermal growth factor receptor (Homo sapiens) (P00533 whole entry): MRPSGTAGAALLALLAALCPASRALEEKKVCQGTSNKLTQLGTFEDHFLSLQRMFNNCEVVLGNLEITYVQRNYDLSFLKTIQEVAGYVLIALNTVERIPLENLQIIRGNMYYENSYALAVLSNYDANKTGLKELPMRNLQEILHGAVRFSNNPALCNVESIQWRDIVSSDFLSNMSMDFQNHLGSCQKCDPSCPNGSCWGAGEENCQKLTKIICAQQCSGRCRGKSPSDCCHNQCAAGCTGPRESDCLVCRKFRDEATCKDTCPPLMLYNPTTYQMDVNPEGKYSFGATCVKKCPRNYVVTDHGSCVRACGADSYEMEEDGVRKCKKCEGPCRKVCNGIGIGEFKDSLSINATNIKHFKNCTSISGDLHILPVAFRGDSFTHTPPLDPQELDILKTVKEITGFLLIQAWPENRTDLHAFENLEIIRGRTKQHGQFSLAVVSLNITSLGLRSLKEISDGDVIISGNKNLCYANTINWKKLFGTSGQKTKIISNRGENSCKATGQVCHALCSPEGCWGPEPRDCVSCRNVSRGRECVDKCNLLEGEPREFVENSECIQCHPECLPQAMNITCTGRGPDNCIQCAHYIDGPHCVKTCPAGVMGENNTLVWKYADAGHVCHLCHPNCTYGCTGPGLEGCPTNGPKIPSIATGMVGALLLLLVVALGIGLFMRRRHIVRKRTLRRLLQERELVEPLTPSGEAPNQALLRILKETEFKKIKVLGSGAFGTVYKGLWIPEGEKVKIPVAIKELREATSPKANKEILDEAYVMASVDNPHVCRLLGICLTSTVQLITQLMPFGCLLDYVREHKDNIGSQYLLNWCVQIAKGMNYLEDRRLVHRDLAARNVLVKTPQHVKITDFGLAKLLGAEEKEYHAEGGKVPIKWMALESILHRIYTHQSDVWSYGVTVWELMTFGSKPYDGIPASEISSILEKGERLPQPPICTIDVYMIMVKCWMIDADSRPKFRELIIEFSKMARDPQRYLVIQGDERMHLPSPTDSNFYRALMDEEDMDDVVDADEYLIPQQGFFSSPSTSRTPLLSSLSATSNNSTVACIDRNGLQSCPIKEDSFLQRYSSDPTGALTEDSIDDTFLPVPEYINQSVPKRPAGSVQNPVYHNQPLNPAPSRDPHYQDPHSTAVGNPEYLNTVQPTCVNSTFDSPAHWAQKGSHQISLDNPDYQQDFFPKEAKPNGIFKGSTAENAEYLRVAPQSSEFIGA
Assay [20] shares this target. As to conditions: at 10 µM.

Sequence of Ephrin type-A receptor 4 (Homo sapiens) (P54764 whole entry): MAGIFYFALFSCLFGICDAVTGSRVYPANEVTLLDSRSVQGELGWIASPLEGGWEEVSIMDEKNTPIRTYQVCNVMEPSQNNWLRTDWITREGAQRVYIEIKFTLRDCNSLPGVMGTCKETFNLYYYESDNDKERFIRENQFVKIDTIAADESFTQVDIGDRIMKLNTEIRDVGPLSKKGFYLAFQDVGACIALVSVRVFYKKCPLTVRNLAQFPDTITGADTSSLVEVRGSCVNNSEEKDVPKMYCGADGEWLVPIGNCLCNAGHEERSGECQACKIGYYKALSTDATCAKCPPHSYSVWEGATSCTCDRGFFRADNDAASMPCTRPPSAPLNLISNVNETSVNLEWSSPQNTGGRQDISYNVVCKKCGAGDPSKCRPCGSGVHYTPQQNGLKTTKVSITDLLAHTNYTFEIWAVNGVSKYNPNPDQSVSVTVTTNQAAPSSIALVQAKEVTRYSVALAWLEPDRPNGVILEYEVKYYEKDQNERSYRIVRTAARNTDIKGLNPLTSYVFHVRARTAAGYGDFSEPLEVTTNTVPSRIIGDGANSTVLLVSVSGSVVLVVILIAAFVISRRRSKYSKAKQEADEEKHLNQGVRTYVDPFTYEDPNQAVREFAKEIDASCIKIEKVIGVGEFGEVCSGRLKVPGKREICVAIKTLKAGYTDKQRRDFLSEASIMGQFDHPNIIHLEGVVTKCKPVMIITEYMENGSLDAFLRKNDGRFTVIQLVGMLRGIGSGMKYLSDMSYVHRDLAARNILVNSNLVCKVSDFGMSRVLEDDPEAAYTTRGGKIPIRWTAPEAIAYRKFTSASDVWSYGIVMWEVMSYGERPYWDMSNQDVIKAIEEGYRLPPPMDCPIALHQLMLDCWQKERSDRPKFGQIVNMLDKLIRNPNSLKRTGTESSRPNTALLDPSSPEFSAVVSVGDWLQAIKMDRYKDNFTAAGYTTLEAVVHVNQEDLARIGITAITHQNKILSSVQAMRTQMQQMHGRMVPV

As for `Nc1ncnc2c1c(-c1ccc(Oc3ccccc3)cc1)cn2C1CCCC1`, the residual activity was 104% in assay [1]; 91% in assay [2]; 82% in [3]; 72% in assay [4]; 18% in [5]; 100% in assay [6]. In addition, the residual activity in [7] stood at 55%; in [8] it was 101%; in [9], 48%; in [10], 112%; in [11], 79%; in [12], 83%. Further, the residual activity in assay [13] was determined as 38%; in assay [14] it was 94%; in assay [15] it was 66%; in assay [16], 84%; in assay [17] it was 27%; in assay [18], 90%.
As for `N#Cc1c(NC(=O)c2cccc3ccccc23)sc2c1CCCC2`, in [1], the residual activity amounted to 134%.
Take `O=C(Nc1nc2ccccc2n1CCN1CCOCC1)c1cccc([N+](=O)[O-])c1`: the residual activity in assay [1] amounted to 53%; in [2], 102%; in assay [3], 88%; in assay [4], 80%; in [5], 123%; in assay [8] it was 104%. Further, the residual activity was determined as 81% in assay [9], 108% in assay [16], 103% in assay [17] and 100% in assay [18].
In the case of `O=C1Cc2c([nH]c3ccc([N+](=O)[O-])cc23)-c2ccccc2N1`, the residual activity in [1] came to 7%; in [2], 54%; in assay [3], 71%; in [4], 109%; in assay [5], 103%; in assay [10], 105%. The residual activity in assay [11] stood at 105%.
`COc1ccc(COc2ccc(Cc3cnc(N)nc3N)cc2OC)cc1`: the residual activity in assay [1] was 112%; in assay [19] it was 112%; in [20], 114%; in assay [5], 77%; in assay [8], 108%; in assay [9] it was 78%. Besides, the values for the residual activity in [12] and in [17] were 111% and 110%, respectively.
